6 compounds from PubChem BioAssay can be followed below.

Experiment [1] has as its system TRPC4 beta (transient receptor potential cation channel C4), mouse. Description: activators of mouse TRPC4 channel, confirmation, cell-based, Fluo4 calcium, HEK293 TRPC4beta/mu-opioid, duplicates, 10 µM (AID 2426;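 active means fluorescence ratio normalized to control raised more than 50% in primary screen plus both repeat runs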;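 on activation: percent rise of integrated ratio over buffer wells lacking compound which define 0%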). Particulars: Fluo4 calcium fluorescence, at 10 µM; active compounds read high.
The subject of experiment [2] is transient receptor potential cation channel C4 beta (TRPC4), mouse. Description: activators of mouse TRPC4 channel, confirmation, cell-based, second round, Fluo4, HEK293 TRPC4beta/mu-opioid, 1 µM (AID 2461;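 active means primary screen active and over 50% activation in each of two duplicate runs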;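 on activation: 0% = wells without test compound as baseline of integrated fluorescence ratio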). Particulars: Fluo4 calcium fluorescence, at 1 µM; active compounds read high.
Experiment [3] deals with TRPC4 (transient receptor potential cation channel C4 beta), mouse. Description: positive allosteric modulators of mouse TRPC4, confirmation, cell-based, second round, Fluo-4, HEK293 TRPC4beta/mu-opioid, 1 µM (AID 2554;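 active means primary screen hit whose fluorescence ratio, in both repeats, exceeds the weak agonist control mean by 3 SD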). The following applies: DAMGO EC20, Fluo-4 calcium flux, at 1 µM; active compounds read high. Background: A change in cytosolic calcium serves as a functional read-out for many receptors and channels.

For experiment [4], the system named is TRPC4 beta (transient receptor potential cation channel C4), mouse. Description: positive allosteric modulators of mouse TRPC4, confirmation, cell-based, Fluo-4, HEK293 TRPC4beta/mu-opioid (AID 2555;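 active means primary screen hit whose calcium fluorescence ratio, in both repeats, exceeds the weak agonist control mean by 3 SD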). Particulars: DAMGO EC20, Fluo-4 calcium flux, at 10 µM; active compounds read high.
The target of experiment [5] is Short transient receptor potential channel 4 (Mus musculus) (UniProt Q9QUQ5). Briefly: inhibitors of mouse TRPC4 channel, confirmation, cell-based, Fluo4, HEK293 TRPC4beta/mu-opioid (AID 2636;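 active means calcium signal cut by more than 3 SD below the full-agonist control yet still positive, in both repeats and the earlier primary screen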). The following applies: DAMGO, Fluo4 calcium flux, at 10 µM; active compounds read high.
Sequence of Short transient receptor potential channel 4 (Mus musculus) (Q9QUQ5 whole entry, looked up): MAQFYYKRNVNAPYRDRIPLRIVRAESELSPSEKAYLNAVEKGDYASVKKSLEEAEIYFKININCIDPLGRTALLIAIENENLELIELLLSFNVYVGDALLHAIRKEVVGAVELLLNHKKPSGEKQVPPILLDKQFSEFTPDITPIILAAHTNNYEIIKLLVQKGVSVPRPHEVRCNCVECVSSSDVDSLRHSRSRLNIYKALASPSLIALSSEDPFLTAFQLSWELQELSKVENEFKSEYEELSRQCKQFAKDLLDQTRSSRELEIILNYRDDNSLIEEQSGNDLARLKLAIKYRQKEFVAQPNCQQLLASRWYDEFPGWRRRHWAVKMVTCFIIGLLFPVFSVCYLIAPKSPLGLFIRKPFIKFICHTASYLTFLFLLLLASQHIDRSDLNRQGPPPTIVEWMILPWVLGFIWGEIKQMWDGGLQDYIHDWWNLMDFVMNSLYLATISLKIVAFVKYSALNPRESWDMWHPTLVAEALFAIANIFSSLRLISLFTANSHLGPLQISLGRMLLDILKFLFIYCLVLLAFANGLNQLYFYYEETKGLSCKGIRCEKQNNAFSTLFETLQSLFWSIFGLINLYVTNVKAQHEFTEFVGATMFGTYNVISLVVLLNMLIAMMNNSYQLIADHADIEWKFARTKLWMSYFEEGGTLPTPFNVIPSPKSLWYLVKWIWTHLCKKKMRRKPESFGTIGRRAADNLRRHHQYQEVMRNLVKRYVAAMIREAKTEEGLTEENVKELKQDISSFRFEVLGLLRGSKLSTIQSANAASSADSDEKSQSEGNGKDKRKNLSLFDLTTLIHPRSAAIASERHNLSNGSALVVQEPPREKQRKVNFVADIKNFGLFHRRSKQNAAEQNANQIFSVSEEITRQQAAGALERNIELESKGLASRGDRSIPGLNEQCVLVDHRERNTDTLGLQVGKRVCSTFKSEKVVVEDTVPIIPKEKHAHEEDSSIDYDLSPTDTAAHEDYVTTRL
Experiment [6] shares this target. Briefly: inhibitors of mouse TRPC4 channel, confirmation, cell-based, second round, Fluo4, HEK293 TRPC4beta/mu-opioid, 1 µM (AID 2637;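 active means calcium signal ratio cut to more than 3 SD under the fully stimulated control mean yet still positive, in both repeats and the primary screen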). Particulars: Fluo4 calcium flux, DAMGO, at 1 µM; active compounds read high.
Experiment [7] shares this target. Description: TRPC4 positive allosteric modulators, dose response, cell-based, HEK293 TRPC4/mu-opioid, Fluo-4 calcium, EC20 DAMGO (AID 434941).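 Further: calcium entry triggered by an EC20 dose of DAMGO at the co-expressed mu-opioid receptor.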
Experiment [8] has the same target. Description: mouse TRPC4 channel inhibitors, dose response, cell-based, HEK293 TRPC4/mu-opioid, Fluo-4 calcium (AID 434942;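 active means primary screen inhibitor hit that blocks the TRPC4 channel at some tested dose, yielding a dose curve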).
For experiment [9], the target named is Short transient receptor potential channel 6 (Mus musculus) (UniProt Q61143). Briefly: inhibition of mouse TRPC6 channel, confirmation, selectivity assay for TRPC4 inhibitor project, cell-based, HEK293, membrane potential dye, duplicate (AID 434948;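 active means active in primary screen and both duplicates, each dropping signal beyond three positive-control SD with fluorescence still positive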). Particulars: HEK293 TRPC6, membrane potential dye fluorescence, at 10 µM, stimulated with maximal-effect acetylcholine; active compounds read high.
Sequence of Short transient receptor potential channel 6 (Mus musculus) (Q61143 whole entry, looked up): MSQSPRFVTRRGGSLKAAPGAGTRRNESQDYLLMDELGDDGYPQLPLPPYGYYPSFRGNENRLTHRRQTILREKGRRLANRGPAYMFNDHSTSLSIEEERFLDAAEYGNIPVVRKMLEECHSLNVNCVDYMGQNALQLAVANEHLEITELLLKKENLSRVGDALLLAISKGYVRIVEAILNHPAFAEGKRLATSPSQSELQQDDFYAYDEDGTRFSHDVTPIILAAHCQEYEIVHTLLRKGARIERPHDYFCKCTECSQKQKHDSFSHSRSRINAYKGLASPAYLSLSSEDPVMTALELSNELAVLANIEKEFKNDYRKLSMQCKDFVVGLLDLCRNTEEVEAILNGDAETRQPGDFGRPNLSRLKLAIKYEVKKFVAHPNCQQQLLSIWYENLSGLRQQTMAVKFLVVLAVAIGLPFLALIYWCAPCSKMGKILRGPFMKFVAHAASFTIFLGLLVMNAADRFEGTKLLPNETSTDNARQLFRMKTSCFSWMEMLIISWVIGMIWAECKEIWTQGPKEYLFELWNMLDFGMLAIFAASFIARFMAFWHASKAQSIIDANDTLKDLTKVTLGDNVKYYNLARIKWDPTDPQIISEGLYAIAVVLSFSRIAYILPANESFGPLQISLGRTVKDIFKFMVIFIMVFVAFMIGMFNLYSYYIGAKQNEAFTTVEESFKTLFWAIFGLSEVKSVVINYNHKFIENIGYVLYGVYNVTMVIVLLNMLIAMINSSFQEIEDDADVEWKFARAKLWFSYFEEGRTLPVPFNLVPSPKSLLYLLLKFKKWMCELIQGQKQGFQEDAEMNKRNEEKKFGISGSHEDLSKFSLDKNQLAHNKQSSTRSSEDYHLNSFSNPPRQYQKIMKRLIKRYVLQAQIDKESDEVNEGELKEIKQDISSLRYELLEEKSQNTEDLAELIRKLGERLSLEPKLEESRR

For experiment [10] the target is unchanged. Description: activation of mouse TRPC6 channel, confirmation, selectivity assay for TRPC4 activator project, cell-based, HEK293, membrane potential dye, duplicate (AID 434950;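 active means membrane potential signal rise above negative control mean plus 3 SD in both duplicates, also active in the earlier TRPC4 screen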;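 on activation: 0% = buffer only wells and 100% = acetylcholine maximal-effect wells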). Particulars: HEK293 TRPC6, membrane potential fluorescence, at 10 µM; active compounds read high.
For experiment [11] the target is unchanged. Briefly: TRPC6 potentiation by TRPC4 potentiator hits, confirmation, selectivity assay for TRPC4 potentiator project, HEK293 cells, membrane potential dye, duplicate (AID 434952;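 active means compound raising the membrane signal above positive-control mean plus 3 SD in both repeats, and a primary screen hit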). The following applies: HEK293 TRPC6, membrane potential dye fluorescence, at 10 µM, maximal acetylcholine added after compound; active compounds read high.
The target of experiment [12] is Short transient receptor potential channel 4 (Mus musculus) (UniProt Q9QUQ5). Description: calcium flux activators in TRPC4/5HT1a cells, counter-screen for TRPC4 activator project, cell-based, second counter screen, HEK293 TRPC4/5HT1a, Fluo-4 (AID 434977;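 active means calcium signal rise above buffer-control mean plus 5 SD in both duplicates, and also a hit in the primary screen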;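 on activation: plate controls were assay buffer for no effect and maximal serotonin response for full effect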). Particulars: Fluo-4 calcium flux, at 10 µM; active compounds read high.
Experiment [13] in a line: calcium flux inhibitors in TRPC4/5HT1a cells, confirmation, counter-screen for TRPC4 inhibitor project, cell-based, second counter screen, HEK293 TRPC4/5HT1a, Fluo-4 (AID 434978;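 active means primary screen active whose calcium signal fell more than 3 SD beyond the full-serotonin control mean in both duplicate plates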;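 further: serotonin given first at submaximal then at maximal dose after compound preincubation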). Particulars: Fluo-4 calcium flux, at 10 µM, serotonin added to trigger calcium flux; active compounds read high.
Experiment [14] has as its system TRPC4 (mouse), co-expressed with 5HT1a in HEK293. Description: calcium flux potentiators in TRPC4/5HT1a cells, confirmation, counter-screen for TRPC4 potentiator project, cell-based, second counter screen, HEK293 TRPC4/5HT1a, Fluo-4 (AID 434979;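 active means signal rise over 3 SD above mean of control wells given weak agonist, in both repeats and first screen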). Particulars: Fluo-4 calcium flux, at 10 µM, serotonin added at its EC20 dose; active compounds read high.
Experiment [15] can be described thus: calcium flux activation in mu-opioid HEK293 cells, confirmation, counter-screen for TRPC4 activator project, cell-based, HEK293 mu-opioid receptor line (AID 449723;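 active means hit in primary screen, with calcium signal over 5 SD above buffer well mean in both duplicates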;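 further: counter screen cells carry the mu-opioid receptor alone and lack TRPC4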). The following applies: Fluo-4 calcium fluorescence, at 10 µM; active compounds read high.
Experiment [16] in a line: calcium flux enhancement in mu-opioid HEK293 cells, confirmation, counter-screen for TRPC4 allosteric potentiator project, cell-based, HEK293 mu-opioid receptor line (AID 449724;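 active means calcium signal rise more than 3 SD above the low-dose agonist control mean, in both duplicate plates and the primary screen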;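 further: HEK293 cells carrying mu-opioid receptor only with no TRPC4 channel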). The following applies: Fluo-4 calcium flux, at 10 µM, compound added before EC20 DAMGO stimulus; active compounds read high.
Experiment [17] can be described thus: thallium flux activation in parental CHO cells, counter-screen for KCNQ1 potentiator project (AID 493006;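 active means duplicate-averaged activation above buffer control mean plus 5 SD of those controls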;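 further: fluorescence ratio of max minus min over baseline after K+ and Tl+ depolarization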). Particulars: parental CHO-K1 cells, FluxOR thallium flux, at 10 µM; active compounds read high.
For experiment [18], the target named is Potassium voltage-gated channel subfamily KQT member 1 (Homo sapiens) (UniProt P51787). Description: KCNQ1 potassium channel potentiators, confirmation, FluxOR thallium flux, CHO cells, duplicates (AID 493007;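 active means potentiation averaged over duplicate wells exceeding buffer-only control mean by more than 3 SD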;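 further: 0% = buffer-only wells and 100% = R-L3 activator control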). Particulars: KCNQ1 cell line, FluxOR thallium flux fluorescence, at 10 µM; active compounds read high, % of reference activator effect, buffer zero.
Sequence of Potassium voltage-gated channel subfamily KQT member 1 (Homo sapiens) (P51787 whole entry, looked up): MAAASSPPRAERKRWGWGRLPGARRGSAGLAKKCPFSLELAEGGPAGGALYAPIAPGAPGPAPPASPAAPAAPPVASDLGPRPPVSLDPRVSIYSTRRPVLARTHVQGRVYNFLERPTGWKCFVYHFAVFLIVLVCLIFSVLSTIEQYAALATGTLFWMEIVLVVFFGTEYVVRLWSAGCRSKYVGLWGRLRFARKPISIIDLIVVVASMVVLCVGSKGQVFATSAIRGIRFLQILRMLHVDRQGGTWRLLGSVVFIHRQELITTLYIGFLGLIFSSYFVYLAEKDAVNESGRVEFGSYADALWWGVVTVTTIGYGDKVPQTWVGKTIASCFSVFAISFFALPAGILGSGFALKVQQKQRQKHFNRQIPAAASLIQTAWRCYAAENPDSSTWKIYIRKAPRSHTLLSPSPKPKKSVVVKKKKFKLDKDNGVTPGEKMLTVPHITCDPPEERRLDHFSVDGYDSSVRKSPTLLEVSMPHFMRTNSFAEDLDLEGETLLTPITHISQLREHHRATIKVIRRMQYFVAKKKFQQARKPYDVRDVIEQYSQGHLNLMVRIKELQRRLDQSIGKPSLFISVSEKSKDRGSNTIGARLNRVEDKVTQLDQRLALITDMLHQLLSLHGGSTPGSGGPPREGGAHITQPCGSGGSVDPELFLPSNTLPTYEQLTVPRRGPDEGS
The target of experiment [19] is Potassium voltage-gated channel subfamily KQT member 2 (Rattus norvegicus) (UniProt O88943). Briefly: rat KCNQ2 channel potentiation, selectivity assay for KCNQ1 potentiator project, KCNQ2-CHO-K1 cells (AID 493009;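 active means mean duplicate potentiation above the buffer control mean plus 5 SD of buffer wells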;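 further: assay conditions were tuned for KCNQ1 rather than KCNQ2 modulators; signal is max minus min fluorescence divided by baseline after thallium stimulus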). Particulars: FluxOR thallium flux fluorescence, at 10 µM; active compounds read high, scaled: buffer 0, activator control 100.
Sequence of Potassium voltage-gated channel subfamily KQT member 2 (Rattus norvegicus) (O88943 whole entry, looked up): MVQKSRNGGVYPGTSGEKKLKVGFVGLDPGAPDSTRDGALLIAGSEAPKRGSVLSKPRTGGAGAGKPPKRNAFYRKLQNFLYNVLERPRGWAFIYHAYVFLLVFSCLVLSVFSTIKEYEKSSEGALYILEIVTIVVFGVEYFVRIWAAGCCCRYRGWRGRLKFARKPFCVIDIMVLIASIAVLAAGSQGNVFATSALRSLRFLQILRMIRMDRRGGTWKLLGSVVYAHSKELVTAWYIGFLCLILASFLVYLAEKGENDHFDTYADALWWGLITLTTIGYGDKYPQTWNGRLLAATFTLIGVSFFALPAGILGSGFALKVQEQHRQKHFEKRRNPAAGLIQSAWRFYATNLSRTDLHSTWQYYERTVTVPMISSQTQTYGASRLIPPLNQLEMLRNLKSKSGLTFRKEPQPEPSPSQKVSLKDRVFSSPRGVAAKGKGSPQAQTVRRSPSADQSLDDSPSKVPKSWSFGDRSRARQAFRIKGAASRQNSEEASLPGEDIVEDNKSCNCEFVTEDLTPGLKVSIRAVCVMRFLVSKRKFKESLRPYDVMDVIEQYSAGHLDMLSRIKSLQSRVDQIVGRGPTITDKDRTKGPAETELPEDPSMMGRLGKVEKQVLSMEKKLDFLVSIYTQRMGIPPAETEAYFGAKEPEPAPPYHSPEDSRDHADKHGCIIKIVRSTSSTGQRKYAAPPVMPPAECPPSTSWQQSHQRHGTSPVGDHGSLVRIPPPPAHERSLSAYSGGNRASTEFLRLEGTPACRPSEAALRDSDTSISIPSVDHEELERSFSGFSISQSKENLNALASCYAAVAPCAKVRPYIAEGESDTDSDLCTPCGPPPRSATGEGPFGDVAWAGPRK
The target in experiment [20] is Potassium voltage-gated channel subfamily KQT member 1 (Homo sapiens) (UniProt P51787). Description: KCNQ1 channel current potentiators, confirmation, orthogonal assay for KCNQ1 potentiator project, IonWorks patch clamp, KCNQ1-CHO cells (AID 493184;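 active means current rise at least 3 SD above the untreated control mean in each of two repeat wells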). Particulars: automated patch clamp current, at 10 µM; active compounds read high.

The structures appear in SMILES notation. For some assays here: Measured potencies and affinities stand elsewhere. Calls of active or inactive are those of the source.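 How the source made its calls, unless noted: active means earlier screen potentiator hit that boosts the TRPC4 ion channel at some dose, with a dose response; inactive means no potentiation, no dose response, or not a prior hit.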

Turning to `Cc1ccc(C2N(c3ccc(Cl)c(Cl)c3)C(=O)C3CCCN32)o1` (centres undefined), the results for the activation in [1] and in experiment [12] were 53% (active) and 13.8% (active), respectively. Also, the outcome in [2], in experiment [5], in experiment [6], in experiment [7], in experiment [8] and in [9] was inactive. Moreover, the compound was called inactive in [10], in experiment [11], in experiment [13], in experiment [15] and in experiment [16]. For the same compound, the potentiation was 9% (active) in [3], 22% (active) in [4] and 20% (active) in experiment [14].

For `CN1CCN(c2ccc(C(F)(F)F)cc2NC(=O)Nc2ccccc2)CC1`, the activation in experiment [1] is 103% (active); in experiment [12] it was 28.6% (active). The result in [2], in experiment [4], in experiment [5], in [6], in [7] and in experiment [8] was inactive. The compound was classed as inactive in [9], in experiment [10], in experiment [11], in experiment [13], in [15] and in [16]. Also, the potentiation was 24% (active) in experiment [3] and 33.3% (active) in experiment [14].

For the compound `CN(C)C(CNC(=O)CCc1c[nH]c2ccccc12)c1ccccc1` (centres undefined), the activation in [1] was 89% (active); in experiment [2] it was 83% (active); in [10], 26% (active). For the same compound, the outcome in [3], in experiment [4], in experiment [5], in experiment [6], in experiment [7] and in [8] was inactive. In addition, the compound was called inactive in experiment [9], in experiment [11], in experiment [12], in [13], in [14] and in experiment [15]. For the same compound, the result in [16] was inactive.

Consider `O=C(O)c1ccc(-c2ccc(/C=c3/sc4nc5ccccc5n4c3=O)o2)cc1Cl`, for which the outcome in experiment [1], in experiment [2], in experiment [3], in [5], in [6] and in experiment [7] was inactive. Also, the result in experiment [8], in experiment [9], in [13], in [14] and in experiment [16] was inactive. The potentiation in experiment [4] is 10% (active). The activation was 218% (active) in experiment [10], 46.3% (active) in [12] and 40.9% (active) in [15]. Moreover, the potentiation, percent of control in experiment [11] was 166% (active).

Consider `CC[C@@H](C(=O)[C@@H](C)[C@@H](O)[C@H](C)CCc1ccc(C)c(O)c1C(=O)O)[C@H]1O[C@](CC)([C@H]2CC[C@](O)(CC)[C@H](C)O2)C[C@@H]1C`, for which the activation in experiment [1] was 472% (active); in experiment [10], 58.5% (active); in experiment [12], 177% (active); in experiment [15], 82.7% (active); in experiment [17] it was 558% (active). In addition, the outcome in experiment [2], in [3], in experiment [4], in experiment [5], in experiment [6] and in experiment [7] was inactive. In addition, the result in experiment [8], in [9], in [11], in [13], in [14] and in [16] was inactive. The outcome in [20] was inactive. Moreover, the potentiation is 149% (active) in experiment [18] and 502% (active) in experiment [19].

Regarding `CCCOc1ccc(C(=O)NNC(=S)NC(=O)c2cccs2)cc1`, the activation in experiment [1] is 104% (active); in experiment [12], 71.2% (active); in experiment [15] it was 22.6% (active); in experiment [17], 139% (active). Moreover, the outcome in [2], in experiment [3], in experiment [4], in experiment [5], in experiment [6] and in experiment [7] was inactive. The result in experiment [8], in [9], in experiment [10], in [11], in experiment [13] and in [14] was inactive. The result in [16] and in experiment [20] was inactive. Moreover, the potentiation was 135% (active) in experiment [18] and 275% (active) in experiment [19].
